Bioassay records: PubChem, National Center for Advancing Translational Sciences (NCATS)
HT1080NT lethal: kills 2HG-producing HT-1080-NT fibrosarcoma cells. HT-1080-NT fibrosarcoma viability, CellTiter-Glo ATP luminescence, 48 h. Potency, µM (doses to about 46.1 µM), for inactives: at the top dose activity, negative = less viability, hits mostly cytotoxic. 360,000 compounds, 1.6% hits;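 further: NT is the 2HG producing partner of a matched IDH1 knockdown line; potency means the concentration at half of the fitted maximal effect; 0% = DMSO-treated cells and -100% = media-only wells without cells; nearly all actives have a fitted effect of over 55% in size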
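HT-1080-NT; 750 cells/well; 5% FBS RPMI; 48 h compound, 37 degrees C; CellTiter-Glo luminescence; curve fitting and curve-class assignment.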
HT1080 IDH1KD tx: HT-1080 IDH1 knockdown cell toxicity (counter line); Potency, µM (highest dose often 46.1 µM), for the others: at the top dose activity, negative = toxicity, usual class: cytotoxic; HT-1080 IDH1 knockdown viability, ATP luminescence, 48 h; 360,000 compounds, 2% hits;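 further: potency means the concentration at half of the fitted maximal effect; 0% = DMSO wells and -100% = cell-free medium wells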
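% activity derives from luminescence (CellTiter-Glo), normalised to DMSO and no-cell wells. HT-1080-IDH1KD cells, 750/well, had 48 h compound exposure at 37 °C.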
DT40 TDP1 CPT: DT40-hTDP1 cell growth loss with CPT; chicken DT40 Tdp1-/-;hTDP1 cells + 20 nM CPT, ATP luminescence, 48 h; Potency, µM (series often up to 46.2 µM), inactives show at the top dose activity change, negative = growth inhibition, usual class: inhibitors; 420,000 compounds, 12% hits; AID 686979; further: potency means the concentration at half of the fitted maximal effect; nearly all actives have a fitted effect of over 55% in size
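Chicken DT40 Tdp1-/- cells complemented with human TDP1, 400 cells/well, exposed to compounds plus 20 nM camptothecin for at least 48 h at 37 C; viability read as ATP content by CellTiter-Glo luminescence.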
TDP1 cell noCPT: qHTS for Inhibitors of human tyrosyl-DNA phosphodiesterase 1 (TDP1): qHTS in cells in absence of CPT; 420,000 compounds, 15% hits; DT40 Tdp1-/- hTDP1 cells, no CPT, ATP luminescence, 48 h; Potency, µM (titrated, usually from 46.2 µM), for the others: at the highest dose activity change, negative = growth inhibition, most hits filed as inhibitors; further: potency means the concentration at half of the fitted maximal effect; nearly all actives have a fitted effect of over 55% in size
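Compound effects on proliferation are scored in DT40 Tdp1-/-;hTDP1 cells in the absence of CPT. ATP levels (CellTiter-Glo luminescence) are recorded after a ≥48 hr, 37 °C incubation.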
IL1B secr inh: blocks inflammasome-driven IL-1 beta release. THP-1 LPS/ATP IL-1B secretion, AlphaLISA, 16 h; hits give low values. activity change, % at 57.5 µM. 360,000 compounds, 4.7% hits; in the data active means activity change below about -50%; inconclusive means mostly about -30% to -49%
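Secreted IL-1B measured by AlphaLISA bead assay after 16 h compound exposure of THP-1 cells; compounds (final up to 57.5 uM) added 1 h before LPS (250 ng/mL) and ATP (1.25 mM) stimulation; lower signal means less secretion.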
uPA generation: inhibitors of cell surface uPA generation. cell surface uPA generation assay, qHTS. Potency, µM (highest dose often 38.3 µM), without a hit: at the top dose activity change, negative = inhibition, hits mostly inhibitors. 330,000 compounds, 0.31% hits. AID 540303; active means well fitted inhibition curve with a large enough effect; inconclusive means small, poorly fitted or top-dose-only effect; inactive means no such curve, though single readings can be large or run the other way; tested in mouse RAW 264.7 cells; further: potency means the concentration at half of the fitted maximal effect; nearly all actives have a fitted effect of over 55% in size
* marks the source's active call; other numbers are inactive results; ? = inconclusive; nt = no result shown; [ ] = remark or other dose. Most compounds without a hit are left out; they make up all but 19% or so of the library. Unless noted, the call rests on the fitted dose curve; in most records, active means well fitted curve in the direction sought with a large enough effect; inconclusive means small, poorly fitted or top-dose-only effect, or another doubt; inactive means no such curve, though single readings can be large; an effect the other way counts as inactive or inconclusive. Unless noted, on the % scale 0 is the no-effect control and ±100 the full control effect.

SMILES	HT1080NT lethal	HT1080 IDH1KD tx	DT40 TDP1 CPT	TDP1 cell noCPT	IL1B secr inh	uPA generation
CC(C)C1Nc2ccc(S(N)(=O)=O)cc2C2C=CCC21 (centres undefined)	-3%	-6%	?	-15%	-2	4%
CCN(C(=O)CSc1nc(C)nc2sc3c(c12)CCC3)C1CCS(=O)(=O)C1 (centres undefined)	-9%	-6%	?	21µM*	1	0%
Cn1ccnc1Sc1nc(Nc2cccc(Cl)c2)nc(N2CCOCC2)n1	3%	0%	-1%	4%	1	-2%
CCN(C(=O)CCN1C(=O)S/C(=C\c2ccccc2)C1=O)C1CCS(=O)(=O)C1 (centres undefined)	1%	4%	16µM*	?	-23	-8%
Cc1[nH]c2ccccc2c1C(=O)C(C)OC(=O)c1ccc([N+](=O)[O-])o1 (centres undefined)	?	?	?	16µM*	-62*	-9%
CCC(Oc1ccccc1)C(=O)Nc1ccc(S(=O)(=O)Nc2cc(C)on2)cc1 (centres undefined)	3%	5%	-9%	-11%	3	-3%
CC(C)=CCC[C@H](C)CC1Cc2[nH]c(=S)[nH]c(=O)c2C(c2ccc(F)cc2)O1 (some centres undefined)	1%	0%	-4%	?	5	nt
Cc1cccc(N2C(=O)/C(=C\c3ccc(C(=O)O)cc3)c3ccccc3C2=O)c1	6%	-1%	18µM*	?	-15	2%
CC(C)c1csc(CN2CCC(N3CCC(C(=O)N4CCOCC4)CC3)CC2)n1	7%	23%	3%	?	21	9%
Cc1ccc(S(=O)(=O)Cn2nnnc2C(CC(C)C)N2CCN(C(=O)c3ccco3)CC2)cc1 (centres undefined)	-5%	-16%	-8%	-16%	-2	2%
Cc1ccc(Cl)cc1N1CCN(C(=O)Cn2ccc3ccccc3c2=O)CC1	0%	?	16µM*	21µM*	-66*	-2%
CCCCN(C)C(=O)c1ccc(Nc2nc(C(N)CCc3ccccc3)cs2)nc1 (centres undefined)	18µM*	23µM*	15µM*	21µM*	-11	nt
Cc1ccc2ncnc(Nc3cccc([N+](=O)[O-])c3)c2c1	11%	4%	23µM*	?	-5	7%
Cc1ccc2nc(NC(=O)Cc3cccs3)sc2c1	-2%[9.24 µM]	?	?	-18%	-8	nt
O=C(NC(CO)C(O)c1ccc([N+](=O)[O-])cc1)C(Cl)Cl (centres undefined)	6%	-11%	?	?	12	1%
Cc1ccccc1CN(c1ccc(C(=O)N2CCc3ccccc3C2)cc1)S(C)(=O)=O	-4%	-6%	12µM*	15µM*	-7	nt
Cc1cccc(NC(=O)CS(=O)CC(=O)Nc2cnc3ccccc3c2)c1C (centres undefined)	-16%	7%	1%	-19%	28	3%
O=C(COc1ccccc1Cl)Nc1cc(-c2ccccc2F)nn1-c1ccccc1	nt	nt	?	9.2µM*	nt	nt
CCOC(=O)C1=C(C)N=C2SCCC(=O)N2C1c1ccc(OCc2ccccc2)cc1 (centres undefined)	nt	nt	3%	?	nt	nt
CCOc1cc(/C=C2\SC(=S)N(C(C(=O)O)c3ccccc3)C2=O)ccc1O (centres undefined)	-8%	-12%	-4%	27%	17	4%
Cc1ccc(-c2ccc(=O)n(CC(=O)NC(C)c3ccccc3)n2)cc1 (centres undefined)	nt	nt	-29%	-6%	nt	nt
COC(=O)C1N2C(=O)N(C)[C@H](C(=O)OC)[C@H]2SC1(C)C (some centres undefined)	nt	nt	-9%	-3%	nt	nt
CC(=O)Nc1cccc(OCCOc2cccc([N+](=O)[O-])c2)c1	-4%	-3%	-20%	-32%	3	2%
Cc1ccc(CS(=O)Cc2ccc(C(=O)N3CCN(c4ccc(F)cc4)CC3)o2)cc1 (centres undefined)	-7%	-1%	?	?	?	1%
O=C(C[n+]1ccc2ccccc2c1)c1ccc2ccc3ccccc3c2c1	?	?	3.3µM*	4.1µM*	?	nt
SMILES	HT1080NT lethal	HT1080 IDH1KD tx	DT40 TDP1 CPT	TDP1 cell noCPT	IL1B secr inh	uPA generation
Cc1ccc(C)c(Cn2c3ccccc3c3cnn(CC(=O)NCCCN4CCOCC4)c(=O)c32)c1	?	?	?	?	-55*	-5%
NS(=O)(=O)OCc1ccc(C(F)(F)F)cc1	?	8%	?	?	25	-1%
O=C(NC1CC(=O)N(c2ccc(Cl)cc2)C1)c1ccc2c(c1)OCO2 (centres undefined)	nt	nt	-17%	?	nt	nt
CC(C)Oc1ccc(F)cc1-c1cc(C(=O)Nc2ccccc2)[nH]n1	5%	25%	?	?	-69*	nt
O=C(CN1C(=O)NC2(CCCC2)C1=O)N1CCN(S(=O)(=O)c2cccc(C(F)(F)F)c2)CC1	1%	1%	9%	-9%	4	5%
CCc1ccc(-n2nnc(-c3nc(-c4ccc(C)cc4)no3)c2N)cc1	nt	nt	-3%	1%	nt	nt
CCc1c(-c2n[nH]c(=S)n2Cc2ccccc2)csc1C	-22%	-18%	5.8µM*	4.6µM*	9	2%
COc1ccc(-c2noc(CSc3nnc(Cc4ccccc4)n3-c3ccc(F)cc3)n2)cc1	nt	nt	?	16µM*	nt	nt
OCC1OC(n2cnc3c(NCc4ccccc4O)ncnc32)C(O)C1O (centres undefined)	13µM*	9.2µM*	1.3µM*	1.5µM*	-86*	-6%
Cc1ccc(-c2nn(-c3cccc(F)c3)cc2CN2CCN(c3ccccn3)CC2)o1	-1%	-8%	?	23µM*	-2	-3%
CN1CCc2c(sc(NC(=O)C3CCCN3S(=O)(=O)c3ccc(Cl)s3)c2C(N)=O)C1 (centres undefined)	6%	1%	-2%	?	-5	-3%
CC1=NN(C(=O)Cn2nc([N+](=O)[O-])c(Br)c2C)C(O)(C(F)(F)F)C1 (centres undefined)	11%	18%	23µM*	21µM*	11	6%
COc1ccc(C2CC(=O)c3c([nH]c(C(=O)OC4CCCCCC4)c3C)C2)cc1OC (centres undefined)	nt	nt	3.7µM*	4.6µM*	nt	nt
COc1cc(CNC2CCCCC2OC)cc(OC)c1OC (centres undefined)	-8%	2%	22%	8%	8	-3%
COc1ccc(CCNc2ncnc3c2[nH]c2cc(OC)c(OC)cc23)cc1OC	?	?	4.6µM*	6.5µM*	nt	-6%
